Assay in all cases: qHTS profiling for inhibitors of Plasmodium falciparum proliferation (AID 504749); further: nearly all actives have a fitted effect of over 60% in size
Common to all, as to settings: P. falciparum in erythrocytes, SYBR Green DNA, 72 h; series mostly up to 28.7 µM

For assay [1], the system named is CP269. In outline:
(§1)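 P. falciparum-infected erythrocytes (0.3% parasitemia, 2.5% hematocrit) incubated with compound 72 h at 37 C, 5% CO2. Parasite DNA detected by SYBR Green after lysis, overnight at room temperature; normalised to 0.29 uM artemisinin and DMSO.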

Assay [2] relates to CP286. In outline: as §1
Assay [3] deals with CP291. In outline:
as §1

The subject of assay [4] is CP297. In outline:
as §1

Assay [5] has as its system CP305. In outline:
as §1

Assay [6] has as its system CP315. In outline: as §1
Assay [7] deals with CP325. In outline:
as §1

For assay [8], the system named is CP329. In outline:
as §1

For assay [9], the system named is CP335. In outline:
as §1

For assay [10], the system named is DFO2036. In outline:
as §1

Assay [11] concerns DIV14. In outline: as §1
Assay [12] deals with DIV17. In outline:
as §1

The subject of assay [13] is DIV30. In outline: as §1
Assay [14] concerns Dd2. In outline:
as §1

Assay [15] concerns ECU. In outline: as §1
The test system of assay [16] is FAB9. In outline:
as §1

Assay [17] has as its system GB4. In outline:
as §1

For assay [18], the system named is HB3. In outline: as §1
Assay [19] has as its system ICS. In outline:
as §1

For assay [20], the system named is JCK. In outline:
as §1

Inconclusive results are not listed. Calls of active or inactive are those of the source. The call rests on the fitted dose curve; in most records, active means well fitted inhibition curve with a large enough effect; inconclusive means small, poorly fitted or top-dose-only effect; inactive means flat fitted curve, though single readings scatter.
Potency means the concentration at half of the fitted maximal effect.

With `Nc1c(N=Nc2ccc(-c3ccc(N=Nc4cc(S(=O)(=O)O)c5ccccc5c4N)cc3)cc2)cc(S(=O)(=O)O)c2ccccc12`, the Potency entry in assay [1], in assay [2], in assay [3], in assay [4], in [5] and in [6] was “inactive” each time. The Potency result in assay [7], in assay [8], in [9], in assay [10], in assay [11] and in assay [12] was “inactive” in each case. Further, the Potency entry in [13], in assay [14], in [15], in assay [16], in assay [17] and in assay [18] was “inactive” in each case. For the same compound, the Potency entry in assay [19] was “inactive”.
On to `Cc1c(C)c2c(c(C)c1O)CC[C@@](C)(CCC[C@@H](C)CCC[C@@H](C)CCCC(C)C)O2`, for which the Potency result in assay [1], in assay [2], in assay [3], in [4], in [5] and in assay [6] was “inactive” each time. For the same compound, the Potency result in assay [7], in assay [8], in [9], in [10], in assay [11] and in [12] was “inactive” throughout. The Potency entry in assay [13], in assay [14], in assay [15], in assay [16], in [17] and in assay [18] was “inactive” each time. The Potency result in assay [19] and in [20] was “inactive” throughout.
Turning to `COC(C(=O)C(O)C(C)O)C1Cc2cc3cc(OC4CC(OC5CC(O)C(O)C(C)O5)C(O)C(C)O4)c(C)c(O)c3c(O)c2C(=O)C1OC1CC(OC2CC(OC3CC(C)(O)C(O)C(C)O3)C(O)C(C)O2)C(O)C(C)O1` (configuration not stated), the Potency in assay [1] was 1.9 µM (active); in [2] it was 0.126 µM (active); in assay [3], 1.69 µM (active); in assay [4], 2.39 µM (active); in assay [5], 1.51 µM (active); in assay [6], 3.79 µM (active). Further, the Potency was 3.01 µM (active) in assay [7]; 2.13 µM (active) in [8]; 0.379 µM (active) in assay [9]; 0.141 µM (active) in [10]; 1.51 µM (active) in assay [11]; 1.51 µM (active) in assay [12]. For the same compound, the Potency in assay [13] is 3.01 µM (active); in assay [14], 0.1 µM (active); in assay [15], 0.178 µM (active); in [16], 1.58 µM (active); in assay [17], 1.35 µM (active); in assay [18] it was 0.1 µM (active). Further, the Potency in [19] is 0.1 µM (active).
As for `CC1=CCC(C(C)(C)O)CC1` (configuration not stated), the Potency result in assay [1], in assay [2], in assay [3], in [4], in [5] and in assay [6] was “inactive” each time. Further, the Potency result in assay [7], in assay [8], in assay [9], in [10], in [11] and in assay [12] was “inactive” in each case. The Potency result in [13], in assay [14], in [15], in assay [16], in [17] and in assay [18] was “inactive” throughout. In addition, the Potency entry in assay [19] and in assay [20] was “inactive” throughout.
On to `CCNC(=O)[C@@H]1CCCN1C(=O)[C@H](CCCN=C(N)N)NC(=O)[C@H](CC(C)C)NC(=O)[C@@H](Cc1c[nH]c2ccccc12)NC(=O)[C@H](Cc1ccc(O)cc1)NC(=O)[C@H](CO)NC(=O)[C@H](Cc1c[nH]c2ccccc12)NC(=O)[C@H](Cc1cnc[nH]1)NC(=O)[C@@H]1CCC(=O)N1`, for which the Potency is 7.57 µM (active) in assay [1]; 3.16 µM (active) in assay [2]; 7.57 µM (active) in assay [3]; 6.75 µM (active) in assay [4]; 7.57 µM (active) in assay [5]; 15.1 µM (active) in assay [6]. Moreover, the Potency in [7] was 12 µM (active); in [8], 8.49 µM (active); in assay [9] it was 4.78 µM (active); in assay [10], 5.62 µM (active); in [11] it was 0.953 µM (active); in assay [12], 0.953 µM (active). Besides, the Potency in assay [13] was 1.69 µM (active); in assay [14], 3.16 µM (active); in assay [15], 1.12 µM (active); in [16] it was 8.91 µM (active); in assay [17] it was 2.39 µM (active); in [18] it was 11.2 µM (active). In addition, the Potency in assay [19] was 2.24 µM (active); in assay [20], 14.1 µM (active).
For `C[C@@H]1CCC2[C@@H](C)[C@@H](O)O[C@@H]3O[C@@]4(C)CC[C@@H]1[C@@]23OO4` (some centres not stated), the Potency in [1] was 0.0048 µM (active); in assay [2], 0.0025 µM (active); in [3], 0.0043 µM (active); in assay [4] it was 0.0048 µM (active); in assay [5] it was 0.0038 µM (active); in [6] it was 0.0067 µM (active). The Potency was 0.0048 µM (active) in [7]; 0.006 µM (active) in assay [8]; 0.0027 µM (active) in assay [9]; 0.0016 µM (active) in assay [10]; 0.003 µM (active) in assay [11]; 0.0027 µM (active) in [12]. Also, the Potency in assay [13] is 0.0024 µM (active); in assay [14], 0.001 µM (active); in assay [15] it was 0.0009 µM (active); in assay [16], 0.0009 µM (active); in assay [17], 0.0019 µM (active); in assay [18], 0.0028 µM (active). Besides, the results for the Potency in assay [19] and in assay [20] were 0.001 µM (active) and 10 µM (active), respectively.
`O=S(=O)(O)O`: the Potency entry in assay [1], in assay [2], in assay [3], in assay [4], in assay [5] and in [6] was “inactive” each time. Further, the Potency result in assay [7], in assay [8], in [9], in [10], in assay [11] and in [12] was “inactive” throughout. Besides, the Potency entry in assay [13], in assay [14], in [15], in [16], in assay [17] and in assay [18] was “inactive” throughout. For the same compound, the Potency entry in assay [19] and in [20] was “inactive” each time.
For `CC(C(=O)O)c1ccc(N2Cc3ccccc3C2=O)cc1` (configuration not stated), the Potency result in assay [1], in [2], in [3], in assay [4], in assay [5] and in [6] was “inactive” each time. In addition, the Potency result in assay [7], in [8], in [9], in [10], in assay [11] and in [12] was “inactive” throughout. For the same compound, the Potency result in assay [13], in assay [14], in assay [15], in [16], in assay [17] and in assay [18] was “inactive” throughout. Further, the Potency result in assay [19] and in [20] was “inactive” in each case.
Regarding `CCCCCCCC/C=C\CCCCCCCC(=O)O`, the Potency result in [1], in assay [2], in assay [3], in [4], in assay [5] and in assay [6] was “inactive” throughout. Moreover, the Potency result in [7], in [8], in assay [9], in assay [10], in [11] and in [12] was “inactive” in each case. The Potency result in assay [13], in assay [14], in assay [16], in assay [17], in [18] and in assay [19] was “inactive” each time. The Potency entry in assay [20] was “inactive”.

The values are drawn from PubChem BioAssay (NCATS).
